Screens (PubChem BioAssay)
Compounds with a hit are over-represented: about 3.5% of the library has one in this group of screens.
MITF primary: inhibitors of human MITF; AlphaScreen MITF homodimerization, bead proximity signal; inhibition, % at 2.6 µM; 0.91% of 650,000 active; in the data active means inhibition above about 50%
Target sequence (O75030 whole entry, looked up): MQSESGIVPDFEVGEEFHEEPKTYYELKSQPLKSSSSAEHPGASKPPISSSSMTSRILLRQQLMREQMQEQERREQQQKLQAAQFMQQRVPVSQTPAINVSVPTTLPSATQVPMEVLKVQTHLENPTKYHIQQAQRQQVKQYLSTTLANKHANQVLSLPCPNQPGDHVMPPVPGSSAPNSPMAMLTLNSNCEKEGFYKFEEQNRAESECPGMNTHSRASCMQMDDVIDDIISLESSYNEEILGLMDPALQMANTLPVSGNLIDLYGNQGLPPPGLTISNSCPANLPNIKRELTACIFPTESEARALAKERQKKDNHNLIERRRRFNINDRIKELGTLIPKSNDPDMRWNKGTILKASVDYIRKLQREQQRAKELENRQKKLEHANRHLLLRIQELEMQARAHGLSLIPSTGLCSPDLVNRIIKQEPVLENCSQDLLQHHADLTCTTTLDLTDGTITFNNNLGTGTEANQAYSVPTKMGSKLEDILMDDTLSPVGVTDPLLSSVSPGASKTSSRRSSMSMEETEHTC
GPR151 activ: activators of human GPR151 | Q8TDV0 | PathHunter beta-arrestin GPR151 cells, luminescence | activation, % at 11.2 µM | 1% of 650,000 active | AID 1508602; in the data active means activation above about 4.9%
TEAD-YAP block: TEAD-YAP interaction inhibition; HEK-TIYL cells, TEAD-Gal4/YAP UAS-luciferase luminescence; 1.4% of 640,000 active; AID 1259422; inhibition, % at 9.12 µM; in the data active means inhibition above about 32%
FBW7 act: activators of human E3 ligase FBW7. Q969H0. AlphaScreen FBW7–phospho-cyclin E peptide binding, activator screen. normalized activity (activation), % at 26.1 µM. 0.13% of 650,000 active; in the data active means normalized activity above about 1.9%;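 further: purified mutant Fbw7 with reduced substrate affinity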
A number is an active result; . = inactive; ! = a repeat was not active.

SMILES	MITF primary	GPR151 activ	TEAD-YAP block	FBW7 act
COc1ccc(/C=N\Nc2ncccc2[N+](=O)[O-])c(OC)c1	.	.	41	.
COc1cc(/C=N/O)ccc1OCc1cccc(C(=O)O)c1	.	.	94	.
Cc1ccc(/C=C2/SC(=S)N(CO)C2=O)o1	85	.	.	.
OCc1ccccc1-c1cnc2c(Nc3ccc4[nH]ccc4c3)nccn12	.	.	93	.
COc1cccc(NC(=O)Cn2cc(C(=O)c3ccccc3)c(=O)c3cc(Cl)ccc32)c1	.	.	.	.
CCn1c(SCC(=O)Nc2ccc([N+](=O)[O-])cc2)nnc1-c1ccc(O)cc1	.	.	50	.
COc1ccc(CCN(CC(=O)Nc2c(C)cc(C)cc2C)CC(=O)Nc2c(C)cc(C)cc2C)cc1OC	.	.	.	.
NC(=O)c1ccc[n+](CC(=O)c2ccc(-c3ccccc3)cc2)c1	.	.	.	.
FC(F)(F)c1ccc(Nc2nc(Nc3ccc(N4CCOCC4)cc3)c3ncn(-c4ccsc4)c3n2)cc1	.	.	.	.
COc1ccc(C(=O)NC2C3CC4CC(C3)CC2C4)cc1Cl (stereo unspecified)	.	.	.	.
O=C(NCCc1ccccc1)c1ccc(Cl)cc1	.	.	64	.
O=C(CCCN1CC=C(n2c(=O)[nH]c3ccccc32)CC1)c1ccc(F)cc1	.	.	.	1.9!
CS(=O)(=O)c1ccc2c(c1)CC(c1nc3ccc(-c4ccncc4)cc3[nH]1)CO2 (stereo unspecified)	.	.	.	.
CC(C)CCOC(=O)C[N+](C)(C)CCOC1CC2CCC1(C)C2(C)C (stereo unspecified)	.	.	37	.
c1ccc(-c2nn3cnnc3c3ccccc23)cc1	.	.	.	.
COc1cc(/C=C2/C(=O)ON=C2c2ccccc2)cc(OC)c1OC	56	.	.	.
COC(=O)c1ccccc1NC(=O)c1sc2nc(C)nc(N3CCCCC3C)c2c1C (stereo unspecified)	.	.	.	.
CN(Cc1ccccc1)Cc1cccnc1	.	.	.	.
O=C(O)c1c(-c2ccccc2)oc2ccc(O)cc12	.	.	.	.
CC(C)N(Cc1ccccc1)C(=O)c1cc(S(=O)(=O)N2CCCC2)cn1C	.	.	.	.
Cn1c(=O)c2c(ncn2Cc2ccc(C(C)(C)C)cc2)n(C)c1=O	.	.	57	.
NC(=O)CSc1nnc(-c2ccncc2)n1Cc1ccccc1	.	.	.	.
CC(=O)NS(=O)(=O)c1ccc(NC(=O)c2c(-c3ccccc3Cl)noc2C)cc1	.	.	.	1.9
COc1ccc(CCNc2cc(-c3cccc(N)c3)nc(N)n2)cc1	.	.	35.2	.
CCCc1ccc(OCC(=O)Nc2cc(OC)c(Cl)cc2OC)cc1	.	.	.	.
SMILES	MITF primary	GPR151 activ	TEAD-YAP block	FBW7 act
O=C(Cc1cnc2ncnn2c1)N1CCc2c([nH]c3ccccc23)C1c1ccccn1 (stereo unspecified)	.	.	34.6	.
Cc1cccc(-n2ncc3c(Nc4c(C)cc(C)cc4C)ncnc32)c1	.	.	57.2	.
CCCCOc1ccc(S(=O)(=O)n2cnc3cc(C)c(C)cc32)cc1	.	.	48	.
O=C(NCc1cccc(C(F)(F)F)c1)c1cc(N2CCN(Cc3ccc4c(c3)OCO4)CC2)nc2ccccc12	.	.	.	.
COc1ccc(OC)c(C2CC(=O)c3c([nH]c(C(=O)OCC4CCCO4)c3C)C2)c1 (stereo unspecified)	.	.	.	.
CCN(CC)c1ccc(/C=N/NC(=O)c2nnn(-c3nonc3N)c2COC)c(O)c1	.	.	37	.
COc1ccc(OCC(O)Cn2c(C)nc3ccccc32)cc1 (stereo unspecified)	.	.	44	.
Cc1ncc(CN2CCC(C(=O)Nc3ccc(-n4cccn4)cc3)CC2)s1	.	.	.	.
O=C(OC1C(C2COC3(CCCCC3)O2)OC2OC3(CCCCC3)OC21)c1ccc([N+](=O)[O-])cc1 (stereo unspecified)	.	.	.	.
COc1cccc(CNC(=O)c2cc3c(C)nc4ccccc4c3o2)c1	.	.	.	.
Cc1ccc2nc(-c3ccc(OC(=O)c4cccc(I)c4)cc3)sc2c1	.	.	84.4	.
COCC(=O)NC1CCN(C(=S)Nc2ccccc2Cl)CC1	.	.	.	.
CCN(CC(=O)Nc1ccc(OC)cc1)CC(=O)NC(C)(C)C	.	.	.	.
COc1cc(C(=O)Nc2sc3c(c2C#N)CCC(C)C3)c(Br)c(OC)c1OC (stereo unspecified)	.	.	34	.
CC(=O)c1c(C)[nH]c(C(=O)OCc2csc(-c3ccccc3)n2)c1C	.	.	32	.
CC(=O)Oc1ccc(C(=O)O/N=C(\N)c2ccccn2)cc1	.	.	50	.
O=C(Cn1cnc2c(nnn2Cc2ccc(F)cc2)c1=O)NC1CCCCC1	.	.	.	.
Cc1ccc2c(c1)NC(=O)C(Cl)(C(F)(F)F)O2 (stereo unspecified)	.	.	.	.
CCN=C(Nc1cc(-c2ccccc2OC)[nH]n1)SC	.	.	.	.
Cc1ccc2nc(-c3ccsc3)c(NCC(=O)NN)n2c1	.	.	.	.
C[C@@H]1CN(Cc2nnnn2CC(=O)N(C)CCC2CCOCC2)C[C@H](C)O1	.	.	.	.
CC(=O)c1ccc(NCC(=O)NCc2ccccc2Cl)cc1	.	.	.	.
Cc1nnc2n1CCN(C(=O)/C(F)=C/c1ccccc1)CC2	.	.	.	1.9
COCCNC(=O)c1cc(C)nn1-c1ccccc1	.	.	.	.
CCOC(=O)C1CCCN(c2cc(Nc3cccc(OC)c3)c3c4c(onc24)-c2ccccc2C3=O)C1 (stereo unspecified)	64	.	.	.
SMILES	MITF primary	GPR151 activ	TEAD-YAP block	FBW7 act
Cc1cncc2cccc(NC3CCCN(C(=O)[C@H](C)O)C3)c12 (stereo partly specified)	.	.	62.5	.
O=C(Nc1ccc(N2CCOCC2)cc1)c1cnc(Br)s1	.	.	.	.
Cn1cnc(-c2ccc3cnc(Nc4ccc(-n5cnc(N6CCOCC6)n5)cc4)nc3c2)n1	.	.	.	.
COc1cccc(OC)c1C(=O)Nc1ccc(-c2cn3c(C)csc3n2)cc1	.	.	38	.
NCCOc1cc(C(=O)Nc2ccc3[nH]ncc3c2)ccn1	.	.	72	.
C/C(=N\NC(=O)c1ccccc1O)c1cccs1	.	.	38	.
c1ccc(CNc2nc(NC3CCN(Cc4ccccc4)CC3)nc3c2ncn3C2CCCCC2)cc1	.	.	.	.
Oc1ccc(CCNc2ncnc3nc(N4CCN(c5ccccn5)CC4)[nH]c23)cc1	.	.	39	.
C/C(=N\NC(=O)C1COc2ccccc2O1)c1ccco1 (stereo unspecified)	.	.	39	.
N#Cc1ccc(NC(=O)CSc2ccc(Br)cc2)cc1	.	.	.	.
COc1ccc(CNc2nc(N)n(-c3ccccc3)n2)cc1	.	.	.	.
